Source: PubChem BioAssay AID1851 (National Center for Advancing Translational Sciences (NCATS), 2009)
Values joined by “and” are separate entries in the source; they are usually repeats but may differ in a detail not shown here. Equal values may be shown once. The campaign covered roughly 16,000 compounds. About 5,100 (32%) were called active. Not shown: some 25% with an inconclusive outcome. Calls follow the shape of the dose curve; as a rule, active = well fitted curve in the direction sought with a large enough effect; inconclusive = small, poorly fitted or top-dose-only effect, or effect the other way; inactive = no such curve, though single readings can be large or run the other way. The list shows a part of the results.

What follows are compounds tested against Cytochrome P450 3A4 (Homo sapiens) (UniProt P08684) (assay: Cytochrome panel assay with activity outcomes). Details: recombinant CYP, pro-luciferin dealkylation, luminescence, p450-cyp3a4; series mostly up to 57.1 µM; activity, negative = inhibition: at the top concentration.
Chain of Cytochrome P450 3A4 (Homo sapiens) (P08684 whole entry, looked up): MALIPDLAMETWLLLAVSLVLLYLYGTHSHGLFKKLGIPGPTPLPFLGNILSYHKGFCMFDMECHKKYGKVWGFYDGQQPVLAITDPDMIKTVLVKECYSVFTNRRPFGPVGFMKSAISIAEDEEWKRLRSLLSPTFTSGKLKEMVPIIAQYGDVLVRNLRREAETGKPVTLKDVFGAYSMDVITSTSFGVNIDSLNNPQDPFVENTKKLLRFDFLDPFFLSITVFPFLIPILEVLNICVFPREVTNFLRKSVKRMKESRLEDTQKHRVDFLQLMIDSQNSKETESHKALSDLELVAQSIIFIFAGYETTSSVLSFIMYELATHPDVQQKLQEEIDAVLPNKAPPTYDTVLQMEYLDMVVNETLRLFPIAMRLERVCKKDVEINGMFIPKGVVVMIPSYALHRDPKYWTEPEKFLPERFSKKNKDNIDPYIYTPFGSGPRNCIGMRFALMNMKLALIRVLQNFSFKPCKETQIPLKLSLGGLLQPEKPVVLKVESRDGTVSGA
% is scaled to controls: 0 for no effect and ±100 for the full control effect.

activity, negative = inhibition, inactive:
COc1cccc(Nc2ncc3nc(-c4ccc(F)cc4)c(=O)n(C)c3n2)c1 -16.2%
CC1=C(C)/C(=N\OC(=O)/C=C/c2ccccc2)C=CC1=O 1.54%
CCC(=O)NC(=S)Nc1ccc(S(=O)(=O)NC(C)=O)cc1 18.1% [at 2.29 µM]
CN(Cc1cnc2nc(N)nc(N)c2n1)c1ccc(C(=O)N[C@H](CCC(=O)O)C(=O)O)cc1 1.58% [at 25.6 µM]
CCCCCCCCCCCCCCCCCCc1ccc(C(=O)/C=C\C(=O)O)cc1 -8.11%
OC[C@@H](O)COc1cccc2ccccc12 -23%
Cc1ccc[n+](CC(=O)c2cc3ccccc3oc2=O)c1 -4.17% [at 2.29 µM]
Cc1ncc2c(c1O)COP(=O)(O)OC2 2.6%
O=C(Cn1nnc2ccccc21)N/N=C\C=C\c1ccccc1 -3.42%
CN1C(=O)C(CC(N)=O)N(NC(=O)c2ccc(Cl)cc2)C1=S (configuration not stated) -10.7%
CC(NC(=O)OCc1ccccc1)C(=O)NCC1CCCO1 (configuration not stated) -4.26%
Cc1cccn2c(=O)c3cc(C(=O)N4COCC4(C)C)n(C)c3nc12 -25.8%
O=C(NCCc1cccs1)C1CC(c2c(Cl)cccc2Cl)=NO1 (configuration not stated) -24.1% [at 2.29 µM]
CCN(CC)c1ccc(SS(=O)(=O)O)cc1 22.8%
CN1CCC2(CC1)CCN(S(=O)(=O)c1ccccc1)CC2 -12.4%
Cc1noc(N)c1C(=O)Nc1ccc(F)cc1 11.9% [at 2.29 µM]
CC(=O)Nc1ccc(-c2cc(C(=O)O)c3cc4ccccc4cc3n2)cc1 -8.77% [at 11.4 µM]
c1cc(NNc2cccc(-c3nn[nH]n3)c2)cc(-c2nn[nH]n2)c1 -11.1% [at 11.4 µM]
Cc1c(Cl)cccc1NC(=O)CCC(=O)NNC(=O)c1ccco1 1.8% [at 2.29 µM]
Cn1c2c(c(=O)n(C)c1=O)CN(CCN1CCNCC1)CN2 1.78%
CCCCOC(=O)CCc1c(C)[nH]c(=O)c(C#N)c1C -27.2%
N#CCCn1nnc2ccccc21 -10.8%
O=C1[C@H]2[C@H]3[C@H](O)[C@H](O)C/C(=N/OC[C@@H](O)COCc4ccco4)[C@@H]3CC[C@@H]2C(=O)N1C[C@@H]1CCCO1 -23.9% [at 11.4 µM]
O[C@@H]1[C@@H](OCc2ccccc2)OC[C@H](O)[C@@H]1O -2.87% [at 11.4 µM]
CN(C)CCNCCN -3.91% [at 11.4 µM]
Cc1ccc(CONC(=O)/N=C/N(C)C)cc1 -12.6%
CCc1cccc2c(C=C(C#N)C#N)cn(CC(=O)N3CCCCC3)c12 -27.8%
O=C(CNc1cccc(Cl)c1)c1ccc(Cl)cc1 -14.6%
COc1ccc(-n2cnc3sc(-c4ccccc4)cc3c2=O)cc1 13% [at 2.29 µM]
O=C(Nc1cccc(F)c1)N1CCC2(CC1)CCN(C(=O)c1csnn1)CC2 -2.16%
CC(=O)OC[C@@H]1O[C@@H](O/N=C2/C[C@@H](O)[C@@H](O)[C@@H]3[C@@H]4C(=O)N(c5cccc(Oc6ccccc6)c5)C(=O)[C@H]4CC[C@@H]23)[C@H](OC(C)=O)[C@H](OC(C)=O)[C@@H]1OC(C)=O -35.5% [at 11.4 µM]
N[C@@H](Cc1c[nH]c2ccc([N+](=O)[O-])cc12)C(=O)O -8.71% [at 11.4 µM]
CC(C)(Oc1ccc(-c2cccc3ccccc23)cc1)C(=O)O -6.61% [at 11.4 µM]
O=C(O)c1ccc(OCc2ccccc2)c(Cl)c1 -32.8% [at 11.4 µM]
O=C(NNC(=O)c1ccccc1-n1cccc1)c1ccccc1 -20.3%
O=C(O)CNC(=O)[C@@H](CS)Cc1ccccc1 0.949%
CC1=CC=CN2CC(O)CN=C12 (configuration not stated) -1.24%
N[C@@H](CSCc1ccc(I)cc1)C(=O)O -8.11% [at 11.4 µM]
CC(C)CO/N=C1/C[C@@H](O)[C@@H](O)[C@@H]2[C@H]3C(=O)N(c4ccc(F)cc4F)C(=O)[C@@H]3CC[C@H]12 -8.15% [at 11.4 µM]
COc1ncc2ncc(=O)n(CCC#N)c2n1 -14.1%
C/C(CCN1CCc2nc(-c3ccccc3)c(-c3ccccc3)cc2C1)=N\O[C@@H](C)c1cn([C@@H]2COC[C@@H]2O)nn1 -37.3% [at 11.4 µM]
NC(=O)C1(N2CCCCC2)CCN(C(=S)Nc2ccc(Cl)cc2)CC1 -18%
CCOc1ccccc1NC(=O)CN1CCC(NC(=O)c2ccccc2)CC1 13.9%
CSC1=N/C(=C\c2ccc(Br)o2)C(=O)S1 -3.65% [at 11.4 µM]
Cc1ccc(C(=O)O/N=C/c2c(Cl)n(C)c3ccccc23)cc1 -15.1%
COc1cc2c(cc1OC)/C(=C/C(=O)N1CCOCC1)NC(C)(C)C2 9.97%
CCN1C(=O)[C@H]2[C@H]3[C@H](O)[C@H](O)C/C(=N/NC(=O)OCc4ccccc4)[C@@H]3CC[C@@H]2C1=O -8.99% [at 11.4 µM]
CN1CCN(c2ncc3nc(-c4ccccc4)c(=O)n(Cc4ccc(F)cc4)c3n2)CC1 -3.42%
Oc1ccccc1C1Nc2cccc3cccc(c23)N1 21.6%

AC50, active:
CSc1ccc(S(=O)(=O)Nc2ccc3c4c(cccc24)CC3)cc1 5.01 µM
CCCCC1(C)NC(=O)c2c(C)sc(C(=O)OCC)c2N1 (configuration not stated) 17.8 µM
COc1cccc(-c2nccc(NCc3cccs3)n2)c1 5.01 µM
Cc1onc(-c2c(Cl)cccc2Cl)c1C(=O)N1CCc2ccccc2C1 3.98 µM
N#Cc1cccc(NC(=O)N2CC[C@@]3(CCCN(C(=O)c4ccncc4)C3)C2)c1 15.8 µM
COc1ccccc1CNc1ccnc(-c2ccc(C(=O)N(C)C)cc2)n1 25.1 µM
COC(=O)[C@@]1(Cc2ccccc2)[C@H]2c3cc(C(=O)N4CCCC4)n(Cc4ccc(OC)c(OC)c4)c3C[C@H]2CN1C(=O)c1ccccc1 1.26 µM
Cc1cc(C)cc(-n2nnnc2SCC(=O)Nc2nc(-c3ccc(Cl)cc3)cs2)c1 3.98 µM
CC(C)(C)[Si](C)(C)c1c2c(nc3ccc(OCc4ccccc4)cc13)-c1cccc(=O)n1C2 15.8 µM
O=C(NCc1ccco1)C(c1ccccc1)N(C(=O)Cc1cccs1)c1ccccc1F (configuration not stated) 0.794 µM
S=C(NCc1ccco1)N1CCN(C(c2ccccc2)c2ccccc2)CC1 12.6 µM
CCC(NC(=O)c1ccccc1NC(=O)c1ccco1)C(=O)NC1CCCCC1 (configuration not stated) 6.31 µM
O=C1C(SCCO)=C(SCCO)C(=O)c2ccccc21 25.1 µM
O=C(CCn1nc(-c2ccc(Cl)cc2)ccc1=O)NCc1ccccn1 10 µM
N#Cc1cccc(NC(=O)N2CCCC3(CCN(C(=O)c4ccco4)CC3)C2)c1 5.01 µM
CC(C)CCNC(=O)C12CN(Cc3ccccc3)CC1C(c1cccc([N+](=O)[O-])c1)=NO2 (configuration not stated) 12.6 µM
C=C1C(=O)C=C2CN(C(=O)c3ccccc3)[C@@](Cc3ccc(F)cc3)(C(=O)OC)[C@@H]12 7.94 µM
COc1cccc(-c2ccc3ncnc(NCc4cccs4)c3c2)c1 7.94 µM
O=C(Nc1nc(-c2ccccc2)cs1)c1cccc([N+](=O)[O-])c1 10 µM
CN1CCN(c2ncc3nc(CCc4ccccc4)c(=O)n(Cc4ccc(F)cc4)c3n2)CC1 5.01 µM
Cc1cccc(CSCCNC(=O)c2ccc(N(C)S(=O)(=O)c3ccccc3)cc2)c1 3.98 µM
Cc1ccccc1-c1cncnc1N1CCN(C)CC1 1.58 µM
COc1ccc(C(=O)Nc2ccc(Cl)cc2C(=O)NCCN2CCOCC2)cc1 14.1 µM
Nc1c(-c2ccccc2)cnn1-c1cccc([N+](=O)[O-])c1 14.1 µM
O=C(CCN1C(=O)C2C3C=CC(C3)C2C1=O)N1CCN(c2cccc(Cl)c2)CC1 (configuration not stated) 1.12 µM
COc1cc(CNC(=O)CCCC/C=C\C(C)C)ccc1O 3.98 µM and 7.94 µM
COc1ccccc1NC(=O)c1nn(-c2cccc(C(F)(F)F)c2)ccc1=O 20 µM
COc1ccc(/C(O)=C2/C(=O)C(=O)N(Cc3cccnc3)C2c2ccco2)cc1OC (configuration not stated) 14.1 µM
COc1ccc(-n2c(CNC(=O)c3ccc(S(=O)(=O)N4CCCC4)cc3)n[nH]c2=S)cc1 12.6 µM
COc1cccc(NC(=O)CSc2nc3ccccc3cc2Cc2ccccc2)c1 3.55 µM
Cc1cccc(NS(=O)(=O)c2c(C)n[nH]c2C)c1 25.1 µM
CCn1c(CCNC(=O)c2ccc(Cl)cc2Cl)n[nH]c1=S 14.1 µM
CC(C)CO[C@H](c1ccc2c(c1)OCO2)[C@H](C)Br 3.16 µM
Cc1cccc2sc(NC(=O)C3c4ccccc4Oc4ccccc43)nc12 12.6 µM
O=C(Nc1ccc2c(c1)OCCO2)c1cc2sccc2n1Cc1ccccc1 6.31 µM
Cc1ccc2[nH]c3c(c2c1)CN(C(=O)CN1c2ccc(F)cc2CCC1C)CC3 (configuration not stated) 8.91 µM
CNc1ncnc2ccc(-c3ccccc3OC)cc12 20 µM
C=CCSc1nc2ccccc2n1C(=O)/C=C/c1cc(OC)c(OC)c(OC)c1 7.94 µM
Cc1ccn2cc(CSc3ccccc3N)nc2c1 3.98 µM
COc1ccccc1CNc1ncnc2ccc(-c3cccc(NS(C)(=O)=O)c3)cc12 3.16 µM
Nc1ccc(Sc2cnn(-c3ccccc3)c(=O)c2Cl)cc1 8.91 µM

AC50, inactive:
Cc1cc(=O)c2cc(Cl)ccc2[nH]1
Cc1nnc(SCC(=O)Nc2nccs2)[nH]c1=O
